The nature of test [1]: qHTS assay to identify aromatase inhibitors - cell viability counter screen (AID 743084;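 further: cells stimulated with testosterone during compound exposure; nearly all actives have a fitted effect of over 55% in size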). (Quantitative high-throughput screening tests each substance at several concentrations.)
Test [2] has as its target Aryl hydrocarbon receptor (Homo sapiens) (UniProt P35869). The test is described as follows: qHTS assay to identify small molecule that activate the aryl hydrocarbon receptor (AhR) signaling pathway (AID 743085). Further: nearly all actives have a fitted effect of over 15% in size. Further: potency means the concentration at half of the fitted maximal effect.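 On activation: HG2L7.5c1 human HepG2 liver cells with stably integrated DRE-driven firefly reporter; series mostly up to about 70 µM.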 A digest of the protocol:
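Luminescence read-out: ONE-Glo reagent, 30 min at room temperature, in HG2L7.5c1 HepG2 reporter cells treated 24 h at 37C. Viability was measured beforehand by CellTiter-Fluor fluorescence after 30 min at 37C.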

For test [3], the target named is Peroxisome proliferator-activated receptor gamma (Homo sapiens) (UniProt P37231). Briefly: qHTS assay to identify small molecule agonists of the peroxisome proliferator-activated receptor gamma (PPARg) signaling pathway (AID 743094; active means well fitted activation curve with a large enough effect in the signal ratio in the repeat runs, not every such curve was filed as active; the % refers to the signal ratio). An outline of the steps: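 Fluorescence-based beta-lactamase readout in HEK293H PPARg UAS-bla cells after 17 h compound exposure (37C) and 1 h B/G FRET substrate incubation at room temperature.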
Peroxisome proliferator-activated receptor gamma (Homo sapiens), sequence (P37231 whole entry, looked up): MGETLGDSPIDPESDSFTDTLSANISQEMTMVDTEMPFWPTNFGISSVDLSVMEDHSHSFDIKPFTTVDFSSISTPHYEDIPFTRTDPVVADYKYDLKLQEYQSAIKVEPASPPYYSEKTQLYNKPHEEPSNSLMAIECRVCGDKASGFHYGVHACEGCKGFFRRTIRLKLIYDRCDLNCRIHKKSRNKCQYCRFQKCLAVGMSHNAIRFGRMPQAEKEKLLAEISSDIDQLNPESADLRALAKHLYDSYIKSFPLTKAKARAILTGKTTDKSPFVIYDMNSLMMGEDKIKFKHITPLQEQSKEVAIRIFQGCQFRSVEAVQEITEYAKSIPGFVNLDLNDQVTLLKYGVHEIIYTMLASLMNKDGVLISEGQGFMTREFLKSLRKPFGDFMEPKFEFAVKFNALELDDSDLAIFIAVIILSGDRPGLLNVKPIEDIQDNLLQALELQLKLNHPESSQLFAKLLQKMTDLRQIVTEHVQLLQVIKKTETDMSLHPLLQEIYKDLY

The target is the same in test [4]. Briefly: qHTS assay to identify small molecule antagonists of the peroxisome proliferator-activated receptor gamma (PPARg) signaling pathway (AID 743191; calls by dose curve; further: series mostly up to about 63 µM; nearly all actives have a fitted effect of over 30% in size). A digest of the protocol:
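GeneBLAzer PPARg UAS-bla HEK293H cells carrying a UAS-driven beta-lactamase reporter were plated at 3000 cells/well, preincubated 5 h at 37C, then given compound for 17 h at 37C; LiveBLAzer B/G FRET substrate was read after 1 h at room temperature.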

Test [5] can be described thus: qHTS assay to identify small molecule antagonists of the peroxisome proliferator-activated receptor gamma (PPARg) signaling pathway - cell viability counter screen (AID 743194). Further: nearly all actives have a fitted effect of over 55% in size. A digest of the protocol:
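PPARg-UAS-bla HEK293H cells were plated, rested 5 h at 37 C, then treated with compounds plus rosiglitazone (50 nM final) for 17 h at 37 C; viability was then read by CellTiter-Glo luminescence after 30 min at room temperature.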

A short description of test [6]: qHTS assay for small molecule agonists of the antioxidant response element (ARE) signaling pathway - cell viability counter screen (AID 743203; calls by dose curve; further: nearly all actives have a fitted effect of over 55% in size). An outline of the steps:
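Parallel cytotoxicity read-out for the ARE-bla screen: HepG2 reporter cells, 16 hrs with compounds, then CellTiter-Glo luminescence.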

A short description of test [7]: qHTS assay for small molecule activators of the heat shock response signaling pathway - cell viability counter screen (AID 743209). Further: nearly all actives have a fitted effect of over 50% in size. A digest of the protocol: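 To flag cytotoxic compounds, HSE-bla HeLa cells plated at 1500 cells/well were dosed for 5 h at 37 C, followed by the reporter FRET read and then CellTiter-Glo, with luminescence recorded 30 min after reagent addition.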

Test [8] can be described thus: qHTS assay for small molecule agonists of the antioxidant response element (ARE) signaling pathway (AID 743202; active means well fitted activation curve with a large enough effect in the signal ratio in the repeat runs, not every such curve was filed as active; the % refers to the signal ratio; further: potency means the concentration at half of the fitted maximal effect). A digest of the protocol:
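Steps: seed ARE-bla HepG2 cells (2,000/well); incubate 5 h at 37 C; add compounds by pin tool; incubate 16 h at 37 C; add FRET substrate; read fluorescence after 2 h at RT.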

Test [9] can be described thus: qHTS assay for small molecule activators of the heat shock response signaling pathway (AID 743210; active means well fitted activation curve with a large enough effect in the signal ratio in the repeat runs, with a control signal flat, not every such curve was filed as active; the % refers to the signal ratio;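 further: HeLa cells with beta-lactamase reporter driven by heat shock elements; series mostly up to about 63 µM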). An outline of the steps:
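Activation of heat shock element-controlled beta-lactamase expression is measured in HeLa cells by LiveBLAzer FRET fluorescence, with compound exposure lasting 5 h at 37 C and substrate loading 2.5 h at room temperature.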

Test [10] in a line: qHTS assay to identify small molecule that activate the aryl hydrocarbon receptor (AhR) signaling pathway - cell viability counter screen (AID 743086).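 Further: HepG2 liver cells carrying the AhR DRE luciferase reporter; series mostly up to about 70 µM; nearly all actives have a fitted effect of over 45% in size.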 An outline of the steps:
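HepG2-AhR-luc (HG2L7.5c1) cells, 4000/well, were preincubated 5 h at 37C, exposed to compound in qHTS format for 24 hr at 37C, then given CellTiter-Fluor for 30 min; viability was read as fluorescence in the reporter wells.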

The text below walks through data of PubChem BioAssay (Tox21).

Inconclusive results are not listed. A number with no mark means an inactive call. Activity calls are given as the source filed them. Unless noted, the call rests on the fitted dose curve; in most records, active means well fitted curve in the direction sought with a large enough effect in the repeat runs; inconclusive means weak or mixed curves; inactive means no such curve, though single readings can be large; an effect the other way counts as inactive or inconclusive.

Aryl hydrocarbon receptor (Homo sapiens), sequence (P35869 whole entry, looked up): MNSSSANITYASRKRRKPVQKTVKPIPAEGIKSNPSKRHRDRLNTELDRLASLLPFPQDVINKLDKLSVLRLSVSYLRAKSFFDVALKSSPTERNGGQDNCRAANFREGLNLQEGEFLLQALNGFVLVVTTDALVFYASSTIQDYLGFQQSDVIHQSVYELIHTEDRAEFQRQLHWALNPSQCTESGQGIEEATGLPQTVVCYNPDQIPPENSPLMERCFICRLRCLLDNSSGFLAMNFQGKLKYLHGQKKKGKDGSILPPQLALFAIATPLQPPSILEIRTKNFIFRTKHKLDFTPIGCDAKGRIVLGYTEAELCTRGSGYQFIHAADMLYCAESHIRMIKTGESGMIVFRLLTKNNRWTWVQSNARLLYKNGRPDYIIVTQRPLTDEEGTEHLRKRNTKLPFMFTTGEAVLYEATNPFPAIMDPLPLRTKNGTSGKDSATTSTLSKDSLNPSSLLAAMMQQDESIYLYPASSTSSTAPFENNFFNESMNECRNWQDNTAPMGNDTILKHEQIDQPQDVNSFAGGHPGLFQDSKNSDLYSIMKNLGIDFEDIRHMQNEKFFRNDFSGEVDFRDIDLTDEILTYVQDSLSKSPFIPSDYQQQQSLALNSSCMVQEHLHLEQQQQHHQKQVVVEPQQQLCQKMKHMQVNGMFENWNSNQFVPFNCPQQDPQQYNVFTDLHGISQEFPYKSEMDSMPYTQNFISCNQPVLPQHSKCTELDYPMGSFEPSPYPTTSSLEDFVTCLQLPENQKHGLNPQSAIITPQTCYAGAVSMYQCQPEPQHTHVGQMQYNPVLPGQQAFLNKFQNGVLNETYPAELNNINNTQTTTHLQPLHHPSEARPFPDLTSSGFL

Consider `O=C=NCC1CCCC(CN=C=O)C1` (configuration not stated), for which the Potency entry in [1], in test [2], in test [3] and in [7] was “inactive” throughout. For the same compound, the compound was classed as inactive in test [4], in [5] and in test [6].

Consider `CCOC(=O)CC1(C)OCC(C)O1` (configuration not stated), for which the Potency entry in test [1], in [2], in [3], in test [8] and in test [7] was “inactive” in each case. For the same compound, the compound was classed as inactive in test [5], in test [6] and in test [9].

For the compound `O=C(CN1CCNCC1)NC1CCCCC1`, the Potency entry in [1], in test [2], in [8] and in test [7] was “inactive” each time. For the same compound, the result in [4], in test [5], in test [6] and in test [9] was inactive.

For `Nc1nnnn1-c1ccccc1`, the Potency result in test [1], in test [10], in [3], in [8] and in [7] was “inactive” in each case. Besides, the compound was classed as inactive in [4], in test [5], in [6] and in test [9].

For `O=C(O)CSCC(=O)NC1CCSC1=O` (configuration not stated), the Potency entry in [1], in test [10], in test [3], in [8] and in test [7] was “inactive” in each case. In addition, the result in test [4], in test [5], in [6] and in test [9] was inactive.

For the compound `c1ccc(B(c2ccccc2)c2ccccc2)cc1`, the Potency result in test [1], in test [3] and in test [7] was “inactive” each time. In test [2], the Potency was 30.6 µM (active). Also, the result in [6] and in test [9] was inactive.

`ONc1ccccc1`: the Potency entry in test [1], in test [3] and in [7] was “inactive” each time. Besides, in test [2], the Potency is 60.5 µM (active). Also, the call in test [4], in test [5] and in test [6] was inactive.

`CC(C)Nc1ccccc1`: the Potency result in test [1], in [10], in test [3], in [8] and in test [7] was “inactive” each time. Moreover, the result in test [4], in test [5], in test [6] and in test [9] was inactive.

In the case of `c1ccc2c(CC3=NCCN3)cccc2c1`, the Potency entry in [1], in [10], in test [3], in test [8] and in test [7] was “inactive” in each case. Besides, the call in test [4], in test [5] and in test [6] was inactive.

`Cc1c(NC(=O)c2cccnc2)c(=O)n(-c2ccccc2)n1C`: the Potency result in test [1], in test [2], in test [8] and in test [7] was “inactive” in each case. Besides, the outcome in test [4], in [6] and in test [9] was inactive.

Turning to `C=CCSSCCC`, the Potency entry in [1], in test [10], in test [3], in test [8] and in [7] was “inactive” in each case. Also, the call in [4], in test [5], in test [6] and in [9] was inactive.

Regarding `CC(C)=CCC/C(C)=C/COC=O`, the Potency entry in test [1], in test [10], in [3], in test [8] and in test [7] was “inactive” throughout. Moreover, the outcome in [4], in test [5], in test [6] and in test [9] was inactive.

In the case of `O=C(Cl)c1ccccc1[N+](=O)[O-]`, the Potency entry in [1], in [10], in test [3], in [8] and in [7] was “inactive” each time. For the same compound, the compound was classed as inactive in [4], in [5], in test [6] and in test [9].

As to `NCc1ccc(S(N)(=O)=O)cc1`, the Potency result in test [1], in test [2], in test [3], in [8] and in test [7] was “inactive” in each case. Further, the compound was called inactive in test [4], in test [5], in test [6] and in [9].

In the case of `C=CC(=O)OCC1CCCO1` (configuration not stated), the Potency result in test [1], in [2], in test [3] and in test [7] was “inactive” each time. In addition, the compound was classed as inactive in test [4], in [5], in test [6] and in [9].

Regarding `Cc1ccccc1C(N)=O`, the Potency result in test [1], in [2], in test [3], in test [8] and in test [7] was “inactive” throughout. The compound was classed as inactive in [5], in test [6] and in test [9].

With `CC(=O)O[Si](C)(OC(C)=O)OC(C)=O`, the Potency result in test [1], in [10], in test [3], in test [8] and in test [7] was “inactive” each time. For the same compound, the compound was classed as inactive in [4], in test [5], in [6] and in test [9].

On to `CCOC(CN1CCN(CC(C)C(=O)c2ccccc2)CC1)c1ccccc1` (configuration not stated), for which the Potency entry in test [1], in test [2], in test [3] and in test [7] was “inactive” in each case. The result in test [5] was inactive. Also, in [8], the Potency is 10.3 µM (active).

For `C[C@]12CCC(=O)C=C1CC[C@H]1[C@@H]3CC[C@](O)(C(=O)CO)[C@@]3(C)C[C@H](O)[C@@]12F`, the Potency result in test [1], in test [2], in [3], in test [8] and in [7] was “inactive” in each case. Moreover, the outcome in [5], in test [6] and in test [9] was inactive.

For the compound `CC(C)OC(=O)CCC(=O)OC(C)C`, the Potency result in test [1], in [2], in test [3] and in test [7] was “inactive” throughout. The compound was called inactive in [5], in test [6] and in test [9].

`CCCCCCCCCCCCCCCCCCOCCO`: the Potency entry in [1], in test [2], in test [3], in test [8] and in test [7] was “inactive” in each case. Also, the compound was classed as inactive in test [4], in test [5], in [6] and in test [9].

With `OC[C@H]1O[C@@H](O[C@@H]2[C@@H](CO)O[C@](O)(CO)[C@H]2O)[C@H](O)[C@@H](O)[C@H]1O`, the Potency result in test [1], in test [10], in test [3], in [8] and in test [7] was “inactive” each time. Also, the compound was classed as inactive in [4], in test [5] and in test [6].
